Common to all, as to assay: DAPPL (digital affinity profiling via proximity ligation, sequencing); 10 mM Tris-HCl pH 7.5, 50 mM NaCl, 1 mM DTT, 4% glycerol, room temperature, 30 min; GST-TFs on glutathione beads, 16-mer random dsDNA library, 0.1% formaldehyde crosslink after washing; high values mean tight binding
In assay [1] the target is T1, FEV (Homo sapiens, UniProt Q99581 1-238).
T1 sequence: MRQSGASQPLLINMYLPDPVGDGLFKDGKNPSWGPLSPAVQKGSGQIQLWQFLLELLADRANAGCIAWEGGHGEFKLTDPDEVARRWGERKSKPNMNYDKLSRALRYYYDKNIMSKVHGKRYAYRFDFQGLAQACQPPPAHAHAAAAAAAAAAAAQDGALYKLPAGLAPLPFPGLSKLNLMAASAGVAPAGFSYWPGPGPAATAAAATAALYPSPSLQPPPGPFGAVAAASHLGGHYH
Conditions: protein: recombinant; tags: N-terminal GST; dsDNA, one strand shown. The procedure, abridged: (§1)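 Beads coated with glutathione captured GST-fused human transcription factors that had been expressed in yeast, and the factors were then given DNA barcodes and pooled with a tag-only sample. The pools were incubated with 200 nmole of a random double-stranded 16-mer DNA library in Tris/NaCl/DTT/glycerol buffer for 30 min at room temperature, washed, crosslinked with 0.1% formaldehyde and proximity-ligated with BsaI/T4 ligase at 37 °C for 1 h. PCR amplification and Illumina NextSeq500 sequencing came last. Binding signal is each hexamer's read frequency for a factor divided by its frequency for the tag-only sample.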

Assay [2] concerns the target ETV5 (Homo sapiens, UniProt P41161 1-510). Conditions: protein: recombinant; tags: N-terminal GST; dsDNA, one strand shown. The procedure, abridged:
as §1

The target in assay [3] is HSF1 (Homo sapiens, UniProt Q00613 1-529). The note with it: protein: recombinant; tags: N-terminal GST; chain copies: 3; dsDNA, one strand shown. In short, it runs like this: as §1
Assay [4] deals with T2, SPIC (Homo sapiens, UniProt Q8N5J4 1-248).
T2 sequence: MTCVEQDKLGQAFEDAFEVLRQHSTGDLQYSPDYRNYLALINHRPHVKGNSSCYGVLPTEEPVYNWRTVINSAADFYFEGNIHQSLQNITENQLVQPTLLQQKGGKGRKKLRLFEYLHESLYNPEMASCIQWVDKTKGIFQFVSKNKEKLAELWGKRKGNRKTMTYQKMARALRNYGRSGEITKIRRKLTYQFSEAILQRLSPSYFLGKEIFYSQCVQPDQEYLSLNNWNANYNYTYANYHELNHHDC
Conditions: protein: recombinant; tags: N-terminal GST; dsDNA, one strand shown. The procedure, abridged:
as §1

Assay [5] concerns the target ELF4 (Homo sapiens, UniProt Q99607 1-663). Conditions: protein: recombinant; tags: N-terminal GST; dsDNA, one strand shown. The procedure, abridged:
as §1

Assay [6] has as its target T3, ELK4 (Homo sapiens, UniProt P28324-2 1-405).
T3 sequence: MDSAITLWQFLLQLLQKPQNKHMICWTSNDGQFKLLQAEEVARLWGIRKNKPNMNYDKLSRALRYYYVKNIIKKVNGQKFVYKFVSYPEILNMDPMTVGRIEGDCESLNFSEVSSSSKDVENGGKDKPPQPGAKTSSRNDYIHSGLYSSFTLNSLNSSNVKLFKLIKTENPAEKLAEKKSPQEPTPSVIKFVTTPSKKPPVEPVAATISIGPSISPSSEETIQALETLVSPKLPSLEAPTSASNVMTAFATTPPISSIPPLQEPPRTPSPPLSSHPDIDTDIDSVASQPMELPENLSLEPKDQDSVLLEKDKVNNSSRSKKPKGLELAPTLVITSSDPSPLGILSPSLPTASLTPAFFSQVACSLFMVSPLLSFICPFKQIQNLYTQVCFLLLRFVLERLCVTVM
The note with it: protein: recombinant; tags: N-terminal GST; dsDNA, one strand shown. The procedure, abridged:
as §1

Assay [7] concerns the target T4, ETV2 (Homo sapiens, UniProt O00321 1-342).
T4 sequence: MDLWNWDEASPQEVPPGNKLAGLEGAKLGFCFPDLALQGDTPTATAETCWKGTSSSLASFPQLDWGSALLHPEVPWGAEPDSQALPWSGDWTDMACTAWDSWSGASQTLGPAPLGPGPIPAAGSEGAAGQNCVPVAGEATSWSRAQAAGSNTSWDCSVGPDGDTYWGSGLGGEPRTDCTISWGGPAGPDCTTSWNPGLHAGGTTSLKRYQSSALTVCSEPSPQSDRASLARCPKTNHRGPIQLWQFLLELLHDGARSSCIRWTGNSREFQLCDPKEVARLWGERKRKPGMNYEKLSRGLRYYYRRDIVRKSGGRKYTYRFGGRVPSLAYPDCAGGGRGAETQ
Conditions: protein: recombinant; tags: N-terminal GST; dsDNA, one strand shown. In short, it runs like this:
as §1

Assay [8] has as its target T5, ELF3 (Homo sapiens, UniProt P78545 1-371).
T5 sequence: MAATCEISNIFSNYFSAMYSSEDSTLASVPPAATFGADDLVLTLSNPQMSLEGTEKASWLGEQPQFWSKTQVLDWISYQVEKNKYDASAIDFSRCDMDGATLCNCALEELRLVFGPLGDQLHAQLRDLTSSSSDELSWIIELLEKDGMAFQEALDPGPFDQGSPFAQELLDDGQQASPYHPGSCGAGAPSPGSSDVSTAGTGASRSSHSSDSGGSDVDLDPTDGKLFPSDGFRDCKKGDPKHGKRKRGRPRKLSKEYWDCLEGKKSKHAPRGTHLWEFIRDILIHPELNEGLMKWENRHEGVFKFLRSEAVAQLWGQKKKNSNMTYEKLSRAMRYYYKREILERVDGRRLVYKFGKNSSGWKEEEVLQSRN
Conditions: protein: recombinant; tags: N-terminal GST; dsDNA, one strand shown. In short, it runs like this:
as §1

Assay [9] deals with CRX (Homo sapiens, UniProt O43186 1-299). Conditions: protein: recombinant; tags: N-terminal GST; dsDNA, one strand shown. The procedure, abridged:
as §1

Assay [10] addresses ETV1 (Homo sapiens, UniProt P50549 1-477). Conditions: protein: recombinant; tags: N-terminal GST; dsDNA, one strand shown. In short, it runs like this: as §1
Assay [11] has as its target T6, ERF (Homo sapiens, UniProt P50548 1-548).
T6 sequence: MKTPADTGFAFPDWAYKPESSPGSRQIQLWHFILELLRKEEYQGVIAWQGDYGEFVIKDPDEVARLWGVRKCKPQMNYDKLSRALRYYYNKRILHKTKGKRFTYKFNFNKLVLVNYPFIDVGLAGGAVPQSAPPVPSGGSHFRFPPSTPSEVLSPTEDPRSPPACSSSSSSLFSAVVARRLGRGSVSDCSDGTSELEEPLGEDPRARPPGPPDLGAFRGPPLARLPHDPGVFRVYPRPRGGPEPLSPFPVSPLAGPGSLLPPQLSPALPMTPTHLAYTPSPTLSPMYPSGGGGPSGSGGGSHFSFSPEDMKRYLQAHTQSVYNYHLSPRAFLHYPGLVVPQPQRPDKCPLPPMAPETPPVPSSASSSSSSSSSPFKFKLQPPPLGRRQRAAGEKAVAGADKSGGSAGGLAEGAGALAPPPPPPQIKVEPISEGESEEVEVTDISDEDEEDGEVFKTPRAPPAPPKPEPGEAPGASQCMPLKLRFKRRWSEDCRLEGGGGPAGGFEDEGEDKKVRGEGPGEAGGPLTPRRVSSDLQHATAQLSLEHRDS
The note with it: protein: recombinant; tags: N-terminal GST; dsDNA, one strand shown. The procedure, abridged:
as §1

The target in assay [12] is T7, ETV3L (Homo sapiens, UniProt Q6ZN32 1-361).
T7 sequence: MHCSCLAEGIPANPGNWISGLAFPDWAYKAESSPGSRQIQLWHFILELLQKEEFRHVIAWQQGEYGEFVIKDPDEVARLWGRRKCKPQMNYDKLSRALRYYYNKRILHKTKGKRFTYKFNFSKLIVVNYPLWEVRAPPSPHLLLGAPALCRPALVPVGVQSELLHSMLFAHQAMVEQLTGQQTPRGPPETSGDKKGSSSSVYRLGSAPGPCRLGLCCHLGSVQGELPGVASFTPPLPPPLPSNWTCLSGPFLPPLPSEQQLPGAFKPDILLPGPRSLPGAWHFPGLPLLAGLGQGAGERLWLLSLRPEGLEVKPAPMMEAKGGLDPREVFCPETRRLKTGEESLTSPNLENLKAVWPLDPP
Conditions: protein: recombinant; tags: N-terminal GST; dsDNA, one strand shown. In short, it runs like this: as §1

For assay [13], the target named is T8, ETS2 (Homo sapiens, UniProt P15036 1-469).
T8 sequence: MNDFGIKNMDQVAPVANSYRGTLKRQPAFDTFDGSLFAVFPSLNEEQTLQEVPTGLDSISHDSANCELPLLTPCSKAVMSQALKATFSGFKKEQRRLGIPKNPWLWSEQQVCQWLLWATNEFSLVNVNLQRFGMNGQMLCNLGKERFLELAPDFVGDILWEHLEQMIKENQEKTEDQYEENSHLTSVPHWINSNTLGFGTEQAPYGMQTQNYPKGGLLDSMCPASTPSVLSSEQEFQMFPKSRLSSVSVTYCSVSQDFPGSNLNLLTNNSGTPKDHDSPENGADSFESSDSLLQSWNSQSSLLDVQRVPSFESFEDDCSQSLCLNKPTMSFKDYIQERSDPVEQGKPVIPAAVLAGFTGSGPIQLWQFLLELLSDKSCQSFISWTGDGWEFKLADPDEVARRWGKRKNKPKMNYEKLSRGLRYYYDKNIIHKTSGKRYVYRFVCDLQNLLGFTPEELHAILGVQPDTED
The note with it: protein: recombinant; tags: N-terminal GST; dsDNA, one strand shown. In short, it runs like this:
as §1

Assay [14] deals with T9, SPDEF (Homo sapiens, UniProt O95238 1-335).
T9 sequence: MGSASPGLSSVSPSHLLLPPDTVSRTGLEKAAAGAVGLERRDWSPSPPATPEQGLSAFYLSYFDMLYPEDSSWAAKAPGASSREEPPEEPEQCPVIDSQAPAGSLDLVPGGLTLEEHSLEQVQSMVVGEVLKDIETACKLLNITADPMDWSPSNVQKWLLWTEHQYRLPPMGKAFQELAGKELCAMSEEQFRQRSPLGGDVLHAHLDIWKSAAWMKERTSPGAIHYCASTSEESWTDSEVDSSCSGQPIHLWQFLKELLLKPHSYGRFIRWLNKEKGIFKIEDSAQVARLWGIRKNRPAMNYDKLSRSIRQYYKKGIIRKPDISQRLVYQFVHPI
The note with it: protein: recombinant; tags: N-terminal GST; dsDNA, one strand shown. In short, it runs like this:
as §1

The target in assay [15] is T10, ETV7 (Homo sapiens, UniProt Q9Y603 1-341).
T10 sequence: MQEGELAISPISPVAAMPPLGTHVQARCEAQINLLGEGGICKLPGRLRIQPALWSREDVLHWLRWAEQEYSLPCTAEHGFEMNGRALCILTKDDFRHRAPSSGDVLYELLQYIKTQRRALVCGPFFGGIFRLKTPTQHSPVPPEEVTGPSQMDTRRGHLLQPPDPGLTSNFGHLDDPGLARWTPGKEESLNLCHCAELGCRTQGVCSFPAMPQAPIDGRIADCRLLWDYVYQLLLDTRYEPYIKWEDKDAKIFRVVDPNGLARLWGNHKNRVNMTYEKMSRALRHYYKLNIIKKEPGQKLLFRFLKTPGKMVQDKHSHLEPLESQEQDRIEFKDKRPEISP
The note with it: protein: recombinant; tags: N-terminal GST; dsDNA, one strand shown. In short, it runs like this:
as §1

Assay [16] addresses T11, ELF5 (Homo sapiens, UniProt Q9UKW6-2 1-255).
T11 sequence: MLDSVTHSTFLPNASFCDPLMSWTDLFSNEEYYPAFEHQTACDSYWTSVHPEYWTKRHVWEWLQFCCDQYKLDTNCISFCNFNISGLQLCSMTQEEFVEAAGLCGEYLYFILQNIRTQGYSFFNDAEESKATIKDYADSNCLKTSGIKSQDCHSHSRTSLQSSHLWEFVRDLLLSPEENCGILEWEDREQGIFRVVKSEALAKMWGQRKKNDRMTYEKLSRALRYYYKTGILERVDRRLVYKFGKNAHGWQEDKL
The note with it: protein: recombinant; tags: N-terminal GST; dsDNA, one strand shown. In short, it runs like this: as §1

Assay [17] addresses T12, ETV3 (Homo sapiens, UniProt P41162-2 1-143).
T12 sequence: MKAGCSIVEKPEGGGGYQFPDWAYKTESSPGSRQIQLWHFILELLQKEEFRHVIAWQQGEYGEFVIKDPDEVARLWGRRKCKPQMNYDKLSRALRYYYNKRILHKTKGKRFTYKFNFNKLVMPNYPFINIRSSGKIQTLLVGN
The note with it: protein: recombinant; tags: N-terminal GST; dsDNA, one strand shown. The procedure, abridged: as §1

Assay [18] deals with ETV6 (Homo sapiens, UniProt P41212 1-452). Conditions: protein: recombinant; tags: N-terminal GST; dsDNA, one strand shown. In short, it runs like this: as §1
Chain of ETV6 (P41212 whole entry): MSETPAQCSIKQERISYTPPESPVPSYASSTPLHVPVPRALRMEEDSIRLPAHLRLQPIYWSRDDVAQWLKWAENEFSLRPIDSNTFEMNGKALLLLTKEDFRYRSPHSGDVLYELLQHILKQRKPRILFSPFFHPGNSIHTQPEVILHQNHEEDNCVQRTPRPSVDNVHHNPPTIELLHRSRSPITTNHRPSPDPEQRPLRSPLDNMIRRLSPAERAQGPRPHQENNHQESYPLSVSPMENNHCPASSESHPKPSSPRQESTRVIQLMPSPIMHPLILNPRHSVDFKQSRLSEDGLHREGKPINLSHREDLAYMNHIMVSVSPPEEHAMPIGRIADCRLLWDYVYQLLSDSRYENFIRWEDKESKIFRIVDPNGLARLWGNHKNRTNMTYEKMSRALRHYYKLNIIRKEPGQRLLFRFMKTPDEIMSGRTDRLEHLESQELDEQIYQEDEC

Chain of ETV5 (P41161 whole entry): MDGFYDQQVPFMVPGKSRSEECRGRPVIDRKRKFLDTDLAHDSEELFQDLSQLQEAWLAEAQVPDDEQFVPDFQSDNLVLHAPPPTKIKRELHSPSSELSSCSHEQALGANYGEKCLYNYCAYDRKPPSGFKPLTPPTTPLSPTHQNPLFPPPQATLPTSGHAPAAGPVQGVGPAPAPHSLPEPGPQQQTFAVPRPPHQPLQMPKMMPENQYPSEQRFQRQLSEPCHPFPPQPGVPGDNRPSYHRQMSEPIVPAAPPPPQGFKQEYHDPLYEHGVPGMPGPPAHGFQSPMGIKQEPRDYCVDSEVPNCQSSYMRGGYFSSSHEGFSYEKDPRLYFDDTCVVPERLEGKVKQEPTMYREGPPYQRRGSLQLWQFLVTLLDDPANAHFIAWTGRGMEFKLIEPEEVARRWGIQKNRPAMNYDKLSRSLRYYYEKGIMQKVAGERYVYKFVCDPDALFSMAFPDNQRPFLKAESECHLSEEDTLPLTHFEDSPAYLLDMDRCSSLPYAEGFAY
Chain of HSF1 (Q00613 whole entry): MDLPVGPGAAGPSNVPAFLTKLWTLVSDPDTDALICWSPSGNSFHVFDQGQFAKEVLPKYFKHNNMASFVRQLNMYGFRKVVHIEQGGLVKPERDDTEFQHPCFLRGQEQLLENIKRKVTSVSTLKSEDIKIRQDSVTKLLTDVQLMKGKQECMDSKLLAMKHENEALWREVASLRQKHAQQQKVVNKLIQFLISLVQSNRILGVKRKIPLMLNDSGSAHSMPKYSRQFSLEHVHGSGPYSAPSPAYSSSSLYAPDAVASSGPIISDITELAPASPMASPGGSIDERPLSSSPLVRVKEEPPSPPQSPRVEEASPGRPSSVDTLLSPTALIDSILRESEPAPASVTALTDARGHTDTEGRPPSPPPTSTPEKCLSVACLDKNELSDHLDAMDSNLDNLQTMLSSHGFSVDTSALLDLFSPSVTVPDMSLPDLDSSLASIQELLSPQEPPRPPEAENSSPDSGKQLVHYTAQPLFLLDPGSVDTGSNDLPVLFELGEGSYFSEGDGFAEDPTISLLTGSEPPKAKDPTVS
Chain of ETV1 (P50549 whole entry): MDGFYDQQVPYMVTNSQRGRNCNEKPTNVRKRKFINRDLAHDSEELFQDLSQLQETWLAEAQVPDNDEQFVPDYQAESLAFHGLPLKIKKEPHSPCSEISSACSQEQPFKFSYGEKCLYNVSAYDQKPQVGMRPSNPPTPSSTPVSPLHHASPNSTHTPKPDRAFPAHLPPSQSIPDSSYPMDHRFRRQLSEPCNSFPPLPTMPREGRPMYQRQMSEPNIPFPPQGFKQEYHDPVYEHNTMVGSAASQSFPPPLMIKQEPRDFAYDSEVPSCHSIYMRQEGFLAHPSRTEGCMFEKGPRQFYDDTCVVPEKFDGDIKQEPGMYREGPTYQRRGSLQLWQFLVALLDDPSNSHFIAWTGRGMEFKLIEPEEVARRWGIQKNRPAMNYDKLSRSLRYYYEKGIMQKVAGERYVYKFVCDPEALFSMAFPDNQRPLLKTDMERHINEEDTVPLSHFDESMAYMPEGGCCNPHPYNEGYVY
Chain of CRX (O43186 whole entry): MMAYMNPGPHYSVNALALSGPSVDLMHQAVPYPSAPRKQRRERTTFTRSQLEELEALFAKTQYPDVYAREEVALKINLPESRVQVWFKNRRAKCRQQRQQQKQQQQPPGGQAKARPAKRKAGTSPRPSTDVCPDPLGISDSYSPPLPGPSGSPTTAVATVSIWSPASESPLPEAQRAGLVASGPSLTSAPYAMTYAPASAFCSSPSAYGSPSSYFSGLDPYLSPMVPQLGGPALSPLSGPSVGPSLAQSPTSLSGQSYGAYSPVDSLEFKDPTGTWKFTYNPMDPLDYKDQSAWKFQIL
Chain of ELF4 (Q99607 whole entry): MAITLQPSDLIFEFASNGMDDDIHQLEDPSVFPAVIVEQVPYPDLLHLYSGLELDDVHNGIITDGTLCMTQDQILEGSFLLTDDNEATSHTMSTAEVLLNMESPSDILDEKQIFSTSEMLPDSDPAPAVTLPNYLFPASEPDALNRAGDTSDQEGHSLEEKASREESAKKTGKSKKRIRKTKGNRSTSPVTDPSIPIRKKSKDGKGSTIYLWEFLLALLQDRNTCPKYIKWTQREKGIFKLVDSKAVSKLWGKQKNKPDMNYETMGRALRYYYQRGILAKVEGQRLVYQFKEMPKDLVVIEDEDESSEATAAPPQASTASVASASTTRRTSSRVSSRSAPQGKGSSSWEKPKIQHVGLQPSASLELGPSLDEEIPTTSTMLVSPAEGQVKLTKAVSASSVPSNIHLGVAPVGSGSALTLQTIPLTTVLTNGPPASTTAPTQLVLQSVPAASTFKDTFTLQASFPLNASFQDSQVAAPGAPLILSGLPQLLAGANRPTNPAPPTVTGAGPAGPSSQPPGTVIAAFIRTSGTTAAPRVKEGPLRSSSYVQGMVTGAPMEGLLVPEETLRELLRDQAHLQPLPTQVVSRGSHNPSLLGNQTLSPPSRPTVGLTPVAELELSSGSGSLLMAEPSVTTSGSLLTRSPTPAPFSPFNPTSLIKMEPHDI

AAAATG: the binding signal in assay [1] was 1.16 fold enrichment (6-mer frequency, TF over GST control); in assay [2], 1.23 fold enrichment (6-mer frequency, TF over GST control); in assay [3] it was 1.15 fold enrichment (6-mer frequency, TF over GST control); in assay [4] it was 1.32 fold enrichment (6-mer frequency, TF over GST control); in [5], 1.26 fold enrichment (6-mer frequency, TF over GST control); in assay [6], 1.27 fold enrichment (6-mer frequency, TF over GST control). In addition, the binding signal was 1.31 fold enrichment (6-mer frequency, TF over GST control) in assay [7]; 1.32 fold enrichment (6-mer frequency, TF over GST control) in [8]; 1.1 fold enrichment (6-mer frequency, TF over GST control) in assay [9]; 1.2 fold enrichment (6-mer frequency, TF over GST control) in assay [10]; 1.21 fold enrichment (6-mer frequency, TF over GST control) in [11]; 1.24 fold enrichment (6-mer frequency, TF over GST control) in [12]. The binding signal is 1.21 fold enrichment (6-mer frequency, TF over GST control) in assay [13]; 1.08 fold enrichment (6-mer frequency, TF over GST control) in assay [14]; 1.28 fold enrichment (6-mer frequency, TF over GST control) in [15]; 1.24 fold enrichment (6-mer frequency, TF over GST control) in assay [16]; 1.2 fold enrichment (6-mer frequency, TF over GST control) in assay [17]; 1.24 fold enrichment (6-mer frequency, TF over GST control) in [18].

Source of the values: publication PMC7862700, “An all-to-all approach to the identification of sequence-specific readers for epigenetic DNA modifications on cytosine”.
